IL-1B inflam inh = inflammasome signaling inhibition, IL-1 beta readout | THP-1 LPS/ATP IL-1B secretion, AlphaLISA, 16 h; stronger effect = lower value | activity change, % at 57.5 µM | hit rate 4.7% among 360,000 | AID 743279; in the data active = activity change below about -50%; inconclusive = mostly about -30% to -49%
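THP-1 cells pretreated 1 hr with compounds (up to 57.5 uM final), then stimulated with LPS (250 ng/mL final) plus ATP (1.25 mM final); secreted IL-1B measured by AlphaLISA after 16 hr, decreased signal indicating inhibition.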
TDP1 cell CPT = DT40-hTDP1 cell growth loss with CPT; chicken DT40 Tdp1-/-;hTDP1 cells + 20 nM CPT, ATP luminescence, 48 h; Potency, µM (titrated, usually from 46.2 µM), most hits filed as inhibitors; hit rate 12% among 420,000; AID 686979; also: nearly all actives have a fitted effect of over 55% in size
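Cell growth measured by CellTiter-Glo luminescence after a minimum 48 h, 37 C compound exposure with 20 nM CPT in Tdp1-knockout DT40 cells stably expressing hTDP1, seeded 400/well; qHTS titration format.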
TDP1 block = inhibitors of human tyrosyl-DNA phosphodiesterase TDP1; Q9NUW8; Potency, µM (top dose mostly 130 µM), actives largely listed as inhibitors; recombinant TDP1, AlphaScreen DNA substrate cleavage; hit rate 0.28% among 350,000; also: nearly all actives have a fitted effect of over 40% in size
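Recombinant human Tdp1 (E. coli-expressed, 1 nM final) preincubated with compounds 15 min at room temperature, then 5'-biotin/3'-phosphotyrosine-FITC DNA substrate (15 nM final) added for 5 min. AlphaScreen beads (10 ug/ml final) added 10 min; cleavage lowers signal.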
ELG1 DNA repair = blocks ELG1-dependent DNA repair in HEK293T cells; HEK293T ELG1-luciferase reporter, luminescence, 16 h; DNA damage induced by 5-fluorouridine; Potency, µM (series often up to 46.1 µM), actives largely listed as inhibitors; hit rate 2.3% among 330,000; also: nearly all actives have a fitted effect of over 55% in size
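DMSO vehicle served as the neutral condition. Each well held 2,000 cells given 5-fluorouridine plus compound; after 16 hr at 37 °C/5% CO2, ONE-Glo was added and luciferase measured 30 min later.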
TDP1 cell noCPT = qHTS for Inhibitors of human tyrosyl-DNA phosphodiesterase 1 (TDP1): qHTS in cells in absence of CPT | DT40 Tdp1-/- hTDP1 cells, no CPT, ATP luminescence, 48 h | Potency, µM (series often up to 46.2 µM), actives largely listed as inhibitors | hit rate 15% among 420,000 | AID 686978, 2013; also: nearly all actives have a fitted effect of over 55% in size
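Growth kinetics read by CellTiter-Glo luminescence after ≥48 hr at 37 °C. Cells: DT40 Tdp1-/- stably carrying human TDP1, 400 per well, compound exposure in the absence of CPT (DMSO vehicle).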
Giardia killer = Giardia lamblia killing; Giardia lamblia trophozoite viability; activity change, % at 7.66 µM, hits read low; hit rate 0.15% among 340,000; in the data active = activity change below about -80%; inconclusive = between about -30% and that limit;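 also: parasites exposed to compound for two days anaerobically before the ATP read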
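Viability, read as ATP luminescence: trophozoites at 100 cells/well, compound added, 48 hrs anaerobic at 37 deg C, then 15-30 min room-temperature development before reading.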
ELG1 FLuc counter = luciferase inhibition in cell-free luciferin readout for ELG1 hits; shares compounds with ELG1 DNA repair; cell-free firefly luciferase luminescence counter-screen, ViewLux; Potency, µM (doses to about 46.1 µM), usual class: inhibitors; hit rate 3% among 350
ELG1 Luc conf = inhibits ELG1-dependent DNA repair in HEK293T cells, confirmed; HEK293T ELG1-luciferase levels, luminescence; cells co-treated with 5-fluorouridine; hit rate 68% among 670; shares compounds with ELG1 DNA repair; Potency, µM (series often up to 46.1 µM), hits mostly inhibitors; also: nearly all actives have a fitted effect of over 55% in size
Target sequence (Q96QE3 whole entry, looked up): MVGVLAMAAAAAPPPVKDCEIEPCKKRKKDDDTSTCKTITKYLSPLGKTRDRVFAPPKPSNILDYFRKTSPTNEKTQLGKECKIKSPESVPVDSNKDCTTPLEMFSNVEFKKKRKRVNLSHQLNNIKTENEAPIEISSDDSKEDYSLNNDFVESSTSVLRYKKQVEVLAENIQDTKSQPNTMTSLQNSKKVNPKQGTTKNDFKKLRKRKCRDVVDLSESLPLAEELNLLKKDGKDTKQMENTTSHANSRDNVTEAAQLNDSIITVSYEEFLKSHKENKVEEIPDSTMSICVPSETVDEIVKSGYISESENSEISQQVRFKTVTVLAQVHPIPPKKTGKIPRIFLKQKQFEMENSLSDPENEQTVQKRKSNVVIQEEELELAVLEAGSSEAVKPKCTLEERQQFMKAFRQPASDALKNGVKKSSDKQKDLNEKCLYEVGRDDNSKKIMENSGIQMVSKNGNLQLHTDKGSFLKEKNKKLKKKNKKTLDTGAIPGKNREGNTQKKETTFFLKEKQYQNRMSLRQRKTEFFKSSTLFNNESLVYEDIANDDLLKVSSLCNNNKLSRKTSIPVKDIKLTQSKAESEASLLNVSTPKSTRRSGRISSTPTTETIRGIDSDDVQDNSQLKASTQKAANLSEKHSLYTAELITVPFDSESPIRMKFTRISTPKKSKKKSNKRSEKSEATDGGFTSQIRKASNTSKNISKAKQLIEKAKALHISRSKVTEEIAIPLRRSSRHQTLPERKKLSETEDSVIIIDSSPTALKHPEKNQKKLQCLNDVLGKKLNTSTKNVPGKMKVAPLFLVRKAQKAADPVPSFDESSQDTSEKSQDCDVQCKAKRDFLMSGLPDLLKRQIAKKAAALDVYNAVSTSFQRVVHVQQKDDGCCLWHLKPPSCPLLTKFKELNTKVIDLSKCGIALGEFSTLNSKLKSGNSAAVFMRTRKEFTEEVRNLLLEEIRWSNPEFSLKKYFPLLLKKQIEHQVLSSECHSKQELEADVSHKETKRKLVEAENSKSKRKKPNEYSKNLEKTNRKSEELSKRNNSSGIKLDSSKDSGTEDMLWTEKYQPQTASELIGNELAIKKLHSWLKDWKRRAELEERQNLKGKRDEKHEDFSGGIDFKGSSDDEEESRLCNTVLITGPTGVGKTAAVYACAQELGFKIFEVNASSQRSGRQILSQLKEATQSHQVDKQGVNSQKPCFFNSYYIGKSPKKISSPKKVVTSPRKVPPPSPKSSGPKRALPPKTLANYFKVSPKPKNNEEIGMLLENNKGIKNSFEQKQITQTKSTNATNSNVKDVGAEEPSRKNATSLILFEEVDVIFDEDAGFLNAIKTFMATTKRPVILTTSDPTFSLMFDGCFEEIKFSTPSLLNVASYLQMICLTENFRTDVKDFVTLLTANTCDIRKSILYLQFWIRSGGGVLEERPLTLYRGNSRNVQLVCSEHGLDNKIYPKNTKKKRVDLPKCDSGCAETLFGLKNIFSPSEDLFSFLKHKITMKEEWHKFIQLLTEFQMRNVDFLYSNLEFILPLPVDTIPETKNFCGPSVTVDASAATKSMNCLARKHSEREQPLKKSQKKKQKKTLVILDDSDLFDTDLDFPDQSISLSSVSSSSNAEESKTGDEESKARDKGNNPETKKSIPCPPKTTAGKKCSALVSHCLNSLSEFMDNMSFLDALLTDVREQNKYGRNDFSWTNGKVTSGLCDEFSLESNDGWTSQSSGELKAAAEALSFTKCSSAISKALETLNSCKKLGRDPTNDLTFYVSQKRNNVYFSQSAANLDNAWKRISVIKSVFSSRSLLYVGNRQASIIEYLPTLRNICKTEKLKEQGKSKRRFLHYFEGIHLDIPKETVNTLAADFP
ELG1 MMS Luc = inhibits ELG1-dependent repair under MMS stimulation in HEK293T cells; AID 624249; Potency, µM (titrated, usually from 46.1 µM), actives largely listed as inhibitors; HEK293T luciferase-tagged ELG1 level, MMS stimulated; shares compounds with ELG1 DNA repair; hit rate 53% among 670; also: nearly all actives have a fitted effect of over 60% in size
ELG1 5-FU = confirmation of ELG1 repair inhibitors: viability with 5FU; AID 624250; Potency, µM (highest dose often 46.1 µM), actives largely listed as cytotoxic; cell viability with 5-FU, ELG1-dependent repair; 670 tested, under 10 active; shares compounds with ELG1 DNA repair;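 also: ELG1-luc HEK293T cells cotreated with 5-fluorouridine at 10 µM final; viability measured 16 h after compound addition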
ELG1 MMS cell = confirmation of ELG1 repair inhibitors: viability with MMS | hit rate 33% among 670 | Cell viability with MMS, ELG1-dependent DNA repair | shares compounds with ELG1 DNA repair | Potency, µM (highest dose often 46.1 µM), hits mostly cytotoxic;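 also: ELG1-luc HEK293T cells co-treated with 10 µM MMS; viability read 16 h after compound addition; nearly all actives have a fitted effect of over 60% in size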
ELG1 unstim viab = affects unstimulated cell viability, ELG1 hit counter-screen. shares compounds with ELG1 DNA repair. cell viability counter-screen, unstimulated, luminescence. Potency, µM (highest dose often 45.9 µM), most hits filed as cytotoxic. hit rate 8% among 900. AID 624252;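 also: compound exposure lasted 16 hours before reading; nearly all actives have a fitted effect of over 55% in size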
FLuc enzyme = firefly luciferase inhibition counter-screen; shares compounds with ELG1 DNA repair; purified firefly luciferase, luminescence counter-screen; Potency, µM (doses to about 57.5 µM), usual class: inhibitors; hit rate 10% among 350
Numbers stand for hits. Hits are enriched below; roughly 19% of the tested compounds scored in any of these assays. Unless noted, calls follow the shape of the dose curve; as a rule, active = well fitted curve in the direction sought with a large enough effect; inconclusive = small, poorly fitted or top-dose-only effect, or another doubt; inactive = no such curve, though single readings can be large; an effect the other way counts as inactive or inconclusive.

`c1ccc(CNc2nc(-c3cccs3)nc3ccccc23)cc1` gave TDP1 cell CPT inconclusive, TDP1 block inactive, ELG1 DNA repair inactive, TDP1 cell noCPT inconclusive and Giardia killer inactive.
`Cc1c(OCc2ccc([N+](=O)[O-])cc2)ccc2c3c(c(=O)oc12)CCC3` gave IL-1B inflam inh inactive, TDP1 cell CPT inactive, TDP1 block inactive, ELG1 DNA repair inconclusive, TDP1 cell noCPT inconclusive, Giardia killer inactive and ELG1 unstim viab inactive.
Screening O=C(OCC1CCCO1)c1ccc2c(c1)N(Cc1ccccc1F)C(=O)c1ccccc1S2(=O)=O (stereo not given) returned TDP1 cell CPT inactive, TDP1 block inactive and TDP1 cell noCPT inactive.
For O=C1CC(N2CCN(c3ccccn3)CC2)C(=O)N1CC(c1ccccc1)c1ccccc1 (stereo not given) the results were IL-1B inflam inh inactive, TDP1 cell CPT 23µM, TDP1 block inactive, ELG1 DNA repair 4.1µM, TDP1 cell noCPT inconclusive, Giardia killer inactive, ELG1 Luc conf 28µM, ELG1 MMS Luc inconclusive, ELG1 5-FU inactive, ELG1 MMS cell inconclusive and ELG1 unstim viab inconclusive.
For CCCSc1nnc(-c2c[nH]c3ccccc23)n1C the results were IL-1B inflam inh inactive, TDP1 cell CPT inconclusive, TDP1 block inactive, ELG1 DNA repair inconclusive, TDP1 cell noCPT inconclusive and Giardia killer inactive.
`NC(=O)c1ccc(N2CCN(S(=O)(=O)c3ccccc3)CC2)c([N+](=O)[O-])c1` gave IL-1B inflam inh inactive, TDP1 cell CPT inconclusive, TDP1 block inactive, ELG1 DNA repair 1.6µM, TDP1 cell noCPT 7.3µM, Giardia killer inactive, ELG1 Luc conf inconclusive, ELG1 MMS Luc 0.71µM, ELG1 5-FU inactive, ELG1 MMS cell 0.79µM and ELG1 unstim viab inactive.
Screening O=C(c1cnccn1)N1CCC[C@@]2(CCN(C(c3ccccc3)c3ccccc3)C2)C1 returned TDP1 cell CPT inactive and TDP1 cell noCPT inconclusive.
Screening COc1cccc(/C=C/c2cnc3ccccc3n2)c1OC returned TDP1 cell CPT inconclusive, TDP1 cell noCPT 20µM, ELG1 FLuc counter inactive, ELG1 unstim viab inactive and FLuc enzyme 0.33µM.
C[C@@H]1CC2[C@@H]3CCC4=CC(=O)C=C[C@]4(C)[C@@]3(F)[C@@H](O)C[C@]2(C)[C@@]1(O)C(=O)NCCCCCCOC[C@H]1O[C@@H](n2cnc3cc(Cl)c(Cl)cc32)[C@@H]2OC(C)(C)O[C@@H]21 (stereo not given in full) was read as ELG1 FLuc counter inactive, ELG1 unstim viab inactive and FLuc enzyme inactive.
`CCC(=O)N1CCc2cc(Br)cc(S(=O)(=O)N3CCC(C(=O)NCCCOC(C)C)CC3)c21` gave IL-1B inflam inh inactive, TDP1 cell CPT inactive, TDP1 block inactive, ELG1 DNA repair 1.6µM, TDP1 cell noCPT inactive, Giardia killer inactive, ELG1 Luc conf 7.9µM, ELG1 MMS Luc inactive, ELG1 5-FU inconclusive, ELG1 MMS cell inactive and ELG1 unstim viab inactive.
Screening CC(NC(=O)CSc1nc(-c2ccccc2F)nc2cc(=O)[nH]n12)c1nc2ccccc2n1C (stereo not given) returned TDP1 cell CPT inactive, TDP1 block inactive and TDP1 cell noCPT inactive.
`CC1CCCCC1NC(=O)CN1C(=O)NC(C)(c2ccc(OC(F)F)cc2)C1=O` (stereo not given) gave IL-1B inflam inh inactive, TDP1 cell CPT inconclusive, TDP1 block inactive, ELG1 DNA repair inactive, TDP1 cell noCPT inactive, Giardia killer inactive, ELG1 FLuc counter inactive, ELG1 unstim viab inactive and FLuc enzyme inactive.
`COc1cc2ncnc(Nc3cccc(Cl)c3)c2cc1OC` gave TDP1 cell CPT 18µM, TDP1 block inactive, TDP1 cell noCPT 13µM, ELG1 Luc conf 6.3µM, ELG1 MMS Luc 7.1µM, ELG1 5-FU 25µM, ELG1 MMS cell 18µM and ELG1 unstim viab 18µM.
`COc1ccc(-c2nnc(SC(C)C(=O)Nc3cccc(Cl)c3)o2)cc1` (stereo not given) gave IL-1B inflam inh inconclusive, TDP1 cell CPT inactive, TDP1 block inactive, ELG1 DNA repair inconclusive, TDP1 cell noCPT inconclusive, Giardia killer inactive and ELG1 unstim viab inactive.
For COc1ccc(-c2csc(NC(C)=O)n2)cc1OC the results were IL-1B inflam inh inconclusive, TDP1 cell CPT inactive, TDP1 block inactive, ELG1 DNA repair inconclusive, TDP1 cell noCPT inactive and Giardia killer inactive.
`C=CCc1c(OC(C)=O)c2ccccc2n(C)c1=O` gave IL-1B inflam inh inactive, TDP1 cell CPT inactive, TDP1 block inactive, ELG1 DNA repair 3.3µM, TDP1 cell noCPT inactive, Giardia killer inactive, ELG1 Luc conf inconclusive, ELG1 MMS Luc 7.1µM, ELG1 5-FU inactive, ELG1 MMS cell 10µM and ELG1 unstim viab inconclusive.
Screening CC(NC(=O)c1ccccc1NC(=O)CN1CCN(c2ccccc2O)CC1)c1ccccc1 (stereo not given) returned IL-1B inflam inh inactive, TDP1 cell CPT inconclusive, TDP1 block inactive, ELG1 DNA repair 2.3µM, TDP1 cell noCPT inconclusive, Giardia killer inactive, ELG1 Luc conf 5.6µM, ELG1 MMS Luc inconclusive, ELG1 5-FU inconclusive, ELG1 MMS cell inconclusive and ELG1 unstim viab inactive.

Compound activity deposited in PubChem by National Center for Advancing Translational Sciences (NCATS).
